Data: the supplement of paper PMC6555819

Experiments:
Assay in all cases: PBM binding z-score (relative to random genomic background probes); higher = stronger binding; sequences stand for … in GC…GCGATTGACAGCGTAGAATGAAGG
[1] = system: PPARg:RXRa DBDmut IVT, anti-RXR (DBD mutation: RXRa K156A/R161A, NR concentration 270 nM, RXRa partner concentration 90 nM)
Summary of the method: (§1)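 Ligand-free nuclear receptor dimers were applied to custom Agilent 4×180K protein-binding microarrays whose double-stranded probes carried direct-repeat seeds, single-nucleotide variants, half-site ablations and random human genomic background sequences in 34-nt variable regions. Incubation lasted 1 h. Binding z-scores were computed against the random background probes from regression-normalized fluorescence.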

[2] = system: PPARg:RXRa IVT, anti-PPARg (NR concentration 270 nM, RXRa partner concentration 90 nM)
Summary of the method: as §1

[3] = system: PPARg DBDmut:RXRa IVT, anti-PPARg (DBD mutation: PPARg1 K132A/R137A, NR concentration 270 nM, RXRa partner concentration 90 nM)
Summary of the method: as §1

[4] = system: PPARg DBDmut IVT, anti-PPARg (DBD mutation: PPARg1 K132A/R137A, NR concentration 270 nM)
Summary of the method: as §1

[5] = system: PPARg homodimer (NR concentration 180 nM)
Summary of the method: as §1

[6] = system: PXR:RXRa (NR concentration 270 nM, RXRa partner concentration 90 nM)
Summary of the method: as §1

[7] = system: PXR homodimer (NR concentration 270 nM)
Summary of the method: as §1

[8] = system: RARa:RXR (NR concentration 270 nM, RXRa partner concentration 90 nM)
Summary of the method: as §1

[9] = system: RARa homodimer (NR concentration 270 nM)
Summary of the method: as §1

[10] = system: RARb:RXRa (NR concentration 270 nM, RXRa partner concentration 90 nM)
Summary of the method: as §1

[11] = system: RARb homodimer (NR concentration 270 nM)
Summary of the method: as §1

[12] = system: RARg:RXRa (NR concentration 270 nM, RXRa partner concentration 90 nM)
Summary of the method: as §1

[13] = system: RARg homodimer (NR concentration 270 nM)
Summary of the method: as §1

[14] = system: RXRa DBDmut IVT, anti-RXR (DBD mutation: RXRa K156A/R161A, NR concentration 90 nM)
Summary of the method: as §1

[15] = system: RXRa homodimer (NR concentration 180 nM)
Summary of the method: as §1

[16] = system: THRa:RXRa (NR concentration 90 nM, RXRa partner concentration 90 nM)
Summary of the method: as §1

[17] = system: THRa homodimer (NR concentration 90 nM)
Summary of the method: as §1

[18] = system: VDR homodimer (NR concentration 270 nM)
Summary of the method: as §1

Sequence	PBM binding z-score [1]	PBM binding z-score [2]	PBM binding z-score [3]	PBM binding z-score [4]	PBM binding z-score [5]	PBM binding z-score [6]	PBM binding z-score [7]	PBM binding z-score [8]	PBM binding z-score [9]	PBM binding z-score [10]	PBM binding z-score [11]	PBM binding z-score [12]	PBM binding z-score [13]	PBM binding z-score [14]	PBM binding z-score [15]	PBM binding z-score [16]	PBM binding z-score [17]	PBM binding z-score [18]
ATCTCTAGGGAAGACTCAGTTCAGTGAAGAACGC	0.54	0.0201	0.66	0.331	0.641	0.582	1.3	-0.127	0.457	-0.0542	0.462	-0.132	-0.0509	0.532	-0.129	0.262	0.318	1.38
ACAGACAGGGGAGTGAAGGTAACTCAGCTGGACG	-0.166	-0.191	0.22	-0.386	0.229	-0.136	0.147	-0.342	0.313	0.21	0.179	-0.128	0.208	-0.277	0.0403	0.674	0.101	-0.467
CAAACTAGGTCAAGGTCAAACTCGGTTTGTGCCA	7.83	8.72	1.79	1.1	2.32	5.44	2.6	5.03	1.19	5.27	5.07	6.04	6.55	3.28	5.73	4.64	3.95	3.81
GGAAAGAGGGCAAGTTGATAGCAGAGTTTGATGG	3.57	2.18	0.748	-0.108	1.67	1.29	1.23	0.849	1.34	2.93	2.23	2.23	3	1.94	1.43	1.02	0.275	1.93
CCGACTGGGGCAAGGTTACCGTAACGCACAGCCA	3.53	3.71	-0.69	-1	-0.362	0.043	-0.221	0.745	-0.534	1.69	1.39	1.08	1.28	-0.694	1.04	1.22	0.42	-0.25
ACAGACAGGTGAGTGAAGGTAATTCAGCTGGACG	0.0687	0.119	0.248	-0.584	-0.206	-0.2	-0.191	-9.88e-05	-0.0883	0.49	-0.0285	0.335	0.578	-0.442	0.191	1.25	-0.521	-0.158
TCTAGTTGGTCAAAGGTCACACATTCGAAATGCG	3.49	6.33	1.17	1.94	4.05	5.8	1.55	6.86	2.63	5.06	5.15	6.77	5.76	1.62	7.57	4	2.07	2.42
CCGAGTAGGTTATGAGGCATTCAGGCAACGGTGA	2.79	2.1	-0.794	-0.318	0.571	-0.101	-0.42	0.567	-0.00223	0.501	0.133	0.306	0.215	0.178	0.451	0.303	0.0556	0.0236
TCTAGTTGGTCACGGAAGTCACACACGACGGGTA	2.3	2.31	1.45	0.841	1.08	0.653	0.0861	1.01	1.21	1.65	1.41	1.36	1.54	0.587	1.21	0.441	0.354	0.0407
CAAACTTGGTCAAGGTCAAAGTCGGTTTGTGCCA	2.24	3.79	0.249	1.03	1.86	4.45	1.54	4.15	0.201	4.12	4.26	4.46	4.37	2.33	4.72	3.92	3.4	3.32
TCTATTAGTTGATTAGGGCAACCTAAACAGCGGA	1.94	1.73	1.37	1.62	1.03	0.712	-0.0681	1.11	1.09	1.14	0.947	0.824	0.799	0.995	0.669	0.862	0.4	0.145
CGTCCAAGTTCAATGCTAGGTCAGTGAAAGCATT	0.331	0.878	0.0119	0.59	2.95	4.21	4.73	3.6	1.33	3.79	3.86	5.74	4.36	4.53	2.5	3.53	1.21	4.43
TCTTGTAGATCAATAGAGGTTAAAAAAGTGCGCT	1.82	1.24	0.792	0.476	0.579	2.56	0.23	1.79	0.767	0.762	1.19	0.821	0.586	0.81	1.39	2.21	-0.13	0.48
GCTTGTAGATCAAGGTGAAGAAAGACTAAGCTAA	1.63	1.6	-0.514	-0.503	-0.575	-0.352	-0.243	-0.339	-0.424	0.0933	-0.485	-0.139	-0.0485	-0.298	-0.15	1.04	0.0567	-0.307
TTATCAAGGTGAAGGTCGTTGATCCCTCTGTAGA	2.89	3.99	1.51	0.341	1.18	1.66	0.515	2.18	-0.235	2.21	1.82	1.55	1.33	0.598	1.89	2.68	1.3	1.23
CGAACTAGGTCAAGAACAGTGAATCTCCGCACGC	8.01	8.06	0.866	0.438	1.15	0.968	-0.254	1.69	0.13	3.69	2.48	3.31	4	1.65	2.36	2.33	0.755	0.197
